Most compounds without a hit are left out; they make up all but 2.9% or so of the library.
TRPML1 ag – qHTS for Agonists of the Human Mucolipin Transient Receptor Potential 1 (TRPML1); Mucolipin-1 (Homo sapiens), Q9GZU1; TRPML1-expressing cells, Ca2+ dye fluorescence, FDSS; activation, % (no concentration beside the values); 410,000 compounds, 0.12% hits; AID 624414, 2012; in the data active = activation above about 50%; inconclusive = mostly about 30% to 49%; note: 0% is about no effect
Target sequence (Q9GZU1 whole entry, looked up): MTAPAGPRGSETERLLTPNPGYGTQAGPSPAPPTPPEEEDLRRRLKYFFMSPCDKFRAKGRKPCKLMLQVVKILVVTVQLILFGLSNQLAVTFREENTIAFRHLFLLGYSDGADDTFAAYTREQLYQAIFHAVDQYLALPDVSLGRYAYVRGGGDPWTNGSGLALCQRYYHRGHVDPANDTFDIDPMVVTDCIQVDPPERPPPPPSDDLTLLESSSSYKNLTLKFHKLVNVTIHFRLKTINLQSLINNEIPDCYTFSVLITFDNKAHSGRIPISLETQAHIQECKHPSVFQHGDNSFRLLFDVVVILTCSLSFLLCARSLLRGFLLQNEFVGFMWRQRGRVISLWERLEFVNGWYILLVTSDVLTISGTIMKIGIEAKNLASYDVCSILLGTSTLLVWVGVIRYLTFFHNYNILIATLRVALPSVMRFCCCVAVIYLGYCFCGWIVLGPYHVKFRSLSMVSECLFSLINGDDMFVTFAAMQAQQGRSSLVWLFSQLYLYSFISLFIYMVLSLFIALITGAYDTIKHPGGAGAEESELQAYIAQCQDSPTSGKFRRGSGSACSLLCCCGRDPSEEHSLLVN
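Tet-induced TRPML1-DL cells, 1,500 per well, cultured overnight, were loaded with a no-wash Ca2+ dye for 45–90 min. Calcium fluorescence was recorded on the FDSS for 110 s after compound addition, before the EC80 agonist (4 uM 54-4) was added.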
TRPML1 blocker – qHTS for Inhibitors of the Human Mucolipin Transient Receptor Potential 1 (TRPML1); activity change, negative = inhibition, % (test concentration not listed); 390,000 compounds, 0.02% hits; TRPML1-inducible cells, Ca2+ dye fluorescence, FDSS; hits give low values; inhibition of EC80 agonist-evoked calcium signal; AID 624415, 2012; in the data active = activity change below about -50%; inconclusive = between about -30% and that limit;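 note: stimulus is agonist 54-4 at its EC80 concentration; % is set by controls: 0 for no effect and ±100 for the full control effect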
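Calcium fluorescence in TRPML1-DL cells induced overnight with Tet: a 110 s read after compound pin addition, then a 110 s antagonist read after challenge with 54-4 at 4 uM final (EC80).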
D3 ag – qHTS of D3 Dopamine Receptor Agonist: qHTS. D(3) dopamine receptor (Homo sapiens), P35462. D3R DiscoveRx beta-arrestin cells, luminescence, 90 min. max activation, %. 410,000 compounds, 0.58% hits. AID 652048, 2013; in the data active = max activation above about 30%; note: 0% is about no effect
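Agonist mode: compounds and dopamine controls were applied to plated cells for 90 min at 37 degrees C after an overnight attachment at 1500 cells/well. Luminescent read-out followed 30 - 60 minutes at room temperature with DiscoveRx detection reagent.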
DRD3 antagonist – qHTS of D3 Dopamine Receptor Antagonist: qHTS | D(3) dopamine receptor (Homo sapiens), P35462 | D3R cells, DiscoveRx beta-arrestin luminescence, antagonist mode; hits give low values | max response, negative = inhibition, % | 360,000 compounds, 2.5% hits | AID 652054, 2013; in the data active = max response below about -50%; inconclusive = no clear call, values can overlap the other calls; note: % is set by controls: 0 for no effect and ±100 for the full control effect
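Cells plated overnight at 1500 cells/well, then exposed to library compounds with dopamine controls for 90 minutes at 37 degrees C. DiscoveRx reagent added for 30–60 minutes at room temperature; luminescence read, quantitative HTS format.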
Starred values were filed as active, the others as inactive; ? = inconclusive; . = not tested or not shown; ! = not active in a repeat.

SMILES | TRPML1 ag | TRPML1 blocker | D3 ag | DRD3 antagonist
CCCCNc1c(-c2ccc(Sc3ccc(OC)cc3)cc2)nc2cc(C)ccn12 | 1 | 21 | 56* | 0
Cc1cccc(N2C(=O)CS/C2=N\NC(=O)c2cccnc2)c1C | 0 | -7 | 6 | 9
COc1ccc(C(=O)C[n+]2cccc3cc(Cl)ccc32)cc1 | 1 | . | . | .
CN(c1ccc(C(=O)N2CCOCC2)cc1[N+](=O)[O-])C1CCCCC1 | 0 | -1 | 1 | -60*
S=c1[nH]nc(-c2ccccc2)n1C1C=CCCC1 (configuration not stated) | 1 | 8 | -3 | -55*
O=C(CCN1C(=O)S/C(=C\c2cccs2)C1=O)Nc1nccs1 | -1 | -3 | 4 | -11
Cc1cc(C)n(-c2nc(C)c(C)c(=O)n2CC(=O)Nc2cccc([N+](=O)[O-])c2)n1 | 0 | 8 | -14 | .
CCCN1CCN(CCNC(=O)Nc2ccccc2Cl)CC1 | 0 | 11 | -18 | -77*
COc1ccc(CNC(=O)COc2cc3c(c4oc(=O)cc(C)c24)CCC(C)(C)O3)cc1 | . | . | 36* | 24
COc1ccc(-c2nnn(CC(=O)N(Cc3ccc(F)cc3)C(C(=O)NC3CCCC3)c3ccc(F)cc3)n2)cc1 (configuration not stated) | 0 | 9 | -11 | -60*
Cc1ccc(N=Nc2ccc(O)c3ncccc23)cc1 | 2 | -17 | -13 | -118*
COc1cc([N+](=O)[O-])cc(/C=N/NC(=O)C(C)Nc2cccc(C)c2)c1O (configuration not stated) | 2 | -11 | -19 | -55*
CC(CN(C)Cc1ccccc1)OC(=O)c1ccccc1F (configuration not stated) | 2 | 39 | -4 | -10
Nc1ccccc1/C=C/c1ccnc2ccccc12 | 5 | . | . | .
COc1cc(C2NC(=O)C(C#N)=C(S)N2c2ccc(C)cc2)ccc1OC(C)C (configuration not stated) | -1 | -2 | -1 | -68*
Cc1cc2oc(=O)cc(Cn3ncc(Cl)c(Cl)c3=O)c2cc1Cl | 0 | 9 | -10 | -77*
Cc1ccc(OCCCN2CCC(C(O)(c3ccccc3)c3ccccc3)CC2)cc1 | 3 | . | -12 | -10
COc1ccc(NC(=O)/C(Cl)=C(/Cl)S(=O)(=O)Cc2ccc(C)cc2)cn1 | 3 | 3 | -7 | -77*
Cc1ccc(C)c(N2CCN(C(=O)c3cn(CC(C)C)c(=O)c4c3c3ccccc3n4C)CC2)c1 | 0 | -20 | 4 | .
CCN(CC)S(=O)(=O)c1cccc(C(=O)Oc2cccnc2)c1 | 0 | -5 | -5 | -53*
O=[N+]([O-])c1ccc(Cl)c(/C=N/n2c(COc3ccccc3)n[nH]c2=S)c1 | 0 | -15 | -32 | -58*
COC(=O)c1ccc2c(=O)n(CCCCCC(=O)NCCc3ccc(Cl)cc3)c(=O)[nH]c2c1 | -1 | 7 | -9 | .
CSc1ccc(S(=O)(=O)Nc2ccc(F)cc2)cc1 | 3 | -1 | -6 | -27
OCCCNCc1ccc(N(c2ccccc2)c2ccccc2)cc1 | 0 | -13 | -21 | -66*
CCCC(=O)OCc1cnc(C)c2oc(=O)c(C(=O)Nc3ccccc3)cc12 | 2 | 14 | -15 | .
SMILES | TRPML1 ag | TRPML1 blocker | D3 ag | DRD3 antagonist
CCCSc1nsc(NC(=O)C(c2ccccc2)c2ccccc2)n1 | 0 | 31 | -9 | -71*
O=C(c1ccc(C(=O)N2CCCc3ccccc32)s1)N1CCCc2ccccc21 | 1 | -1 | 16 | 12
Cc1ccc(-n2nc(CO)c(C(=O)NCCc3ccccc3)n2)cc1C | 2 | 10 | -6 | .
CN(C(=O)Cn1c(=O)n(CCC(=O)NCc2ccc3c(c2)OCO3)c(=O)c2sccc21)c1ccccc1 | 0 | -4 | 7 | .
CCOc1ccc(/C=C/c2nc(C#N)c(N3CCC(C)CC3)o2)cc1 | 1 | 1 | -2 | .
CO[C@H](C(=O)[C@@H](O)[C@@H](C)O)C1Cc2cc3cc(O[C@H]4C[C@@H](O[C@H]5C[C@@H](O)[C@H](O)[C@@H](C)O5)[C@@H](O)[C@@H](C)O4)c(C)c(O)c3c(O)c2C(=O)[C@H]1O[C@H]1C[C@@H](O[C@H]2C[C@@H](O[C@H]3C[C@](C)(O)[C@H](O)[C@@H](C)O3)[C@H](O)[C@@H](C)O2)[C@H](O)[C@@H](C)O1 (some centres not stated) | . | . | 2 | .
Cc1c(N)nc([C@H](CC(N)=O)NC[C@H](N)C(N)=O)nc1C(=O)N[C@H](C(=O)N[C@H](C)[C@@H](O)[C@H](C)C(=O)N[C@H](C(=O)NCCc1nc(-c2nc(C(=O)NCCCCN=C(N)N)cs2)cs1)[C@@H](C)O)[C@@H](O[C@@H]1O[C@@H](CO)[C@@H](O)[C@H](O)[C@@H]1O[C@H]1O[C@H](CO)[C@@H](O)[C@H](OC(N)=O)[C@@H]1O)c1cnc[nH]1 | . | . | 13 | .
Cc1ccc(C)c(NC(=S)c2ccc3ccccc3n2)c1 | 1 | 23 | -5 | 9
COc1ccccc1C(CNc1ncnc2sc(C)c(C)c12)N(C)C (configuration not stated) | -1 | -10 | -12 | -5
O=C(Cc1csc(-c2ccccc2)n1)Nc1ccc(C(F)(F)F)cc1 | 5 | -16 | -1 | -56*
CCC(=O)c1ccccc1OCCN1CCN(CC)CC1 | 0 | -9 | 0 | -24
CNCCOc1ccccc1-c1ccccc1 | 0 | 14 | -1 | ?
CCCCOc1ccc(C(=O)NCc2ccccn2)cc1 | 0 | 0 | -11 | -7
O=C(c1cc2ccccc2o1)N1CCN(S(=O)(=O)c2ccccc2)CC1 | 4 | 3 | -4 | 11
CCOc1ccc(NC(=O)C(C)Sc2nnc3cc(C)c4ccccc4n23)cc1 (configuration not stated) | 0 | 0 | 11 | .
N#Cc1nc(-c2ccccc2)cc(-c2ccccc2)n1 | 1 | . | . | .
O=C(COC(=O)/C=C/C(=O)OCC(=O)NC12CC3CC(CC(C3)C1)C2)NC12CC3CC(CC(C3)C1)C2 | 0 | 23 | -22 | -59*
Cc1ccccc1OCCCC(=O)NCc1ccco1 | 0 | 5 | 2 | -123*
CC(OCc1ccccc1)C(NC(=O)OC(C)(C)C)C(=O)NC1COC2CC(n3ccc(=O)[nH]c3=O)OC12 (configuration not stated) | 2 | -22 | . | .
O=C(OC1CC2CC1[C@H]1CCCCN1C2=O)N1CCN(S(=O)(=O)c2ccccc2)CC1 (some centres not stated) | -1 | . | 2 | -53*
Oc1cccc2ccc(/C=C/c3cccs3)nc12 | 1 | -9 | -53 | -57*
CC[C@@H](C(=O)[C@@H](C)[C@@H](O)[C@H](C)[C@@H]1O[C@@H]([C@@H](CC)C(=O)O)CC[C@@H]1C)[C@H]1O[C@]2(C=C[C@@H](O)[C@]3(CC[C@@](C)([C@H]4CC[C@](O)(CC)[C@H](C)O4)O3)O2)[C@H](C)C[C@@H]1C | 0 | 25 | 249* | 373
O=C(CSc1nc2c([nH]c3ccccc32)c(=O)n1-c1ccccc1F)NCC1CCCO1 (configuration not stated) | -1 | 3 | -29 | -78*
CCCCn1c(=O)n(-c2cc(OC)ccc2OC)c(=O)c2c3c(sc21)CN(C(C)=O)CC3 | -1 | 6 | -8 | .
CCC(Sc1ccc2nnc(-c3ccc(F)cc3)n2n1)C(=O)OC (configuration not stated) | 0 | 7 | -18 | -75*
CCCCN(C(=O)c1cc(=O)[nH]c2ccccc12)c1c(N)n(CCC)c(=O)[nH]c1=O | 1 | 17 | 7 | 10

Screening results as filed in PubChem.
